# Screens as filed in PubChem BioAssay.
# Bfl-1 A1 inh: inhibitors of the anti-apoptotic protein A1, read as caspase activation; caspase activation, % (concentration not given with the values); MEF A1-2A-BIM cells, Caspase-Glo 3/7 luminescence, 3 h; percent of clofoctol response, vehicle zero; AID 2462; hit rate 0.066% among 330,000;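 active means over half of replicate activation scores above 10%, or exactly half above 10 with the replicate mean above 10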
# Mdm2-MdmX inh: inhibitors of human Mdm2/MdmX interaction. O15151+Q00987. SaOS-2 split-luciferase Mdm2/MdmX complementation, luminescence. inhibition, % at 8 µM. hit rate 3% among 330,000. AID 485346;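 active means inhibition of at least 50% at 8 µM in the primary screen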
# Jurkat NFkB inh: lowers PMA/ionomycin-induced NF-kB signal in Jurkat cells; inhibition, % at 4 µM; hit rate 0.53% among 330,000; PMA/ionomycin-induced NF-kB luciferase reporter, luminescence; AID 435003; in the data active means inhibition above about 50%
# NTR1 ag: NTR1 (human) agonism; P30989; NTR1-U2OS beta-arrestin-GFP spot imaging, agonist mode; activation, % at 20 µM; hit rate 0.17% among 330,000;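 active means activation at or above 40% of the spot to cytoplasm intensity ratio, with at least 20 cells analyzed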;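 further: 0% = DMSO without peptide and 100% = 100 nM NTR1 peptide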
# Target sequence (P30989 whole entry, looked up): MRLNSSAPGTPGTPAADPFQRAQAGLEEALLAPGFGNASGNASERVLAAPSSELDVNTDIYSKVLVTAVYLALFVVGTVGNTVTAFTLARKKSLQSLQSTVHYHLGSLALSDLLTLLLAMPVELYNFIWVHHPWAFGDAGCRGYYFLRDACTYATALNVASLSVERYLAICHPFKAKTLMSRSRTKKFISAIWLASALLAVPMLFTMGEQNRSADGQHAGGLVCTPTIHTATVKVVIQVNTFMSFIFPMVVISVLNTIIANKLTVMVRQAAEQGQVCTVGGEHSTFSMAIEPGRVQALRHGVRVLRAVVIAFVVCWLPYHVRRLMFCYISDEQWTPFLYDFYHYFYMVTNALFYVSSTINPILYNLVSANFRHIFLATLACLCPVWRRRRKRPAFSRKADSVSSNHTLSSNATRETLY
# Beta apoptosis: blocks beta cell apoptosis; INS-1E cytokine-induced death, ATP luminescence, 48 h; percent of positive-control rescue, neutral wells zero; protection from apoptosis, % (no concentration beside the values); hit rate 0.8% among 300,000;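 active means Every replicate reaches about 75%, or at least half do and their mean reaches it too, limit read from the data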;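 further: 0% = cytokine-treated negative control wells and 100% = positive control rescue; higher means more ATP so stronger rescue from cytokine killing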
# 697 NFkB inh: lowers PMA/ionomycin-induced NF-kB signal in 697 B cells. 697 B-cell NF-kB luciferase reporter, 16 h. inhibition, % at 4 µM. hit rate 0.33% among 330,000. AID 435022; in the data active means inhibition above about 35%
# Mdm2-MdmX conf: human Mdm2/MdmX binding inhibition, confirmed | hit rate 55% among 10,000 | shares compounds with Mdm2-MdmX inh | luminescent assay | inhibition, % at 8 µM | AID 489028; in the data active means inhibition above about 40%
# FLuc counter: inhibits full-length luciferase, flagging false Mdm2/MdmX hits | shares compounds with Mdm2-MdmX inh | SaOS-2 full-length luciferase counterscreen, luminescence | inhibition, % at 8 µM | hit rate 77% among 6,200;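 active means mean inhibition at 8 µM reaching about 37%, which flags the compound as non-specific, limit read from the data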;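 further: p53-null SaOS-2 cells with luciferase driven by a doxycycline-inducible promoter; compound on cells about two nights before reading with doxycycline added after day one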
# An asterisk follows results filed as active; / = not tested or not shown. Sampled rows, rich in hits. Any-hit rate of the full collection: about 3.8%.
SMILES,Bfl-1 A1 inh,Mdm2-MdmX inh,Jurkat NFkB inh,NTR1 ag,Beta apoptosis,697 NFkB inh,Mdm2-MdmX conf,others
CN(C)C/C=C/C(=O)Nc1cccc(-c2c[nH]c3ncnc(Oc4ccc(NC(=O)CC(=O)Nc5ccc(F)cc5)cc4F)c23)c1,-1,68*,-8,6,-16,18,2,
Cc1ccc(-c2nnn(CC(=O)N(c3ccc(F)cc3)C(C(=O)NC3CCCC3)c3ccncc3)n2)o1 (centres undefined),-1,17,-18,0,-1,-4,/,
Cc1nnc(NC(=O)c2cc(S(=O)(=O)N(C)C)ccc2N2CCCC2)s1,1,-17,5,-2,-3,5,/,
Cc1nc(C(=O)Nc2ccccc2Cl)cc2c1[nH]c1ccccc12,1,80*,-37,1,13,12,57*,FLuc counter=56*
CCOC(=O)c1c(C)[nH]c(C(=O)COC(=O)c2ccccc2NC(=O)c2ccco2)c1C,0,63*,-5,1,-4,-7,16,
CCOc1ccc(NC(=O)CN(C)C(=O)CCCc2nc3ccccc3c(=O)[nH]2)cc1OCC,-1,-1,-15,0,0,-26,/,
COc1ccc2nc(NC(=O)c3cccc(-c4cc5ccccc5oc4=O)c3)sc2c1,0,78*,-23,14,24,-77,64*,FLuc counter=120*
COc1cc(/C=N\NC(=O)c2ccc(-c3ccccc3)cc2)ccc1OCC(N)=O,0,50*,15,14,5,18,31,
N#CC1CCN(C(=O)c2ccc3c(Cl)c4c(nc3c2)CCCC4)CC1,-1,52*,14,1,2,-9,-15,
CCC(C)[C@H](N)C(=O)NC[C@H]1CC[C@H](C(=O)N[C@@H](Cc2ccccc2)C(=O)O)CC1 (some centres undefined),1,7,-4,-1,-4,11,/,
Cc1ccc(C(=O)C(C(=O)/C=C/c2ccccc2)=C2SCCCS2)cc1,1,98*,-1,11,/,-52,90*,FLuc counter=54*
Cc1ccc(/C=N/NC(=O)CSc2nc3ccccc3c(=O)n2-c2ccccc2)s1,0,27,39,12,-1,2,/,
CCN1CCN(CCNC(=O)c2ccc3nc(-c4cccc(C)c4)c(-c4cccc(C)c4)nc3c2)CC1,1,100*,1,14,37,-37,59*,FLuc counter=16
O=C(CCS(=O)(=O)c1ccccc1)Nc1nc(-c2cccs2)cs1,0,97*,-13,-2,-12,-18,47*,FLuc counter=51*
CCc1cc(C)cc(OCCNC(=O)c2cncc(Br)c2)c1,0,59*,4,2,-9,-5,29,
CC(=O)c1ccc(Nc2nc3ccccc3nc2NS(=O)(=O)c2cccs2)cc1,1,60*,-8,8,33,9,28,
CCC(C)Sc1cc(-c2nc3ccc(C)cn3c2NCc2ccccc2)ccc1OC (centres undefined),0,/,/,/,/,/,/,
COc1ccc(CCNC(=O)c2nnn(-c3ccc4c(c3)OCCO4)c2N)cc1OC,1,80*,31,-1,1,-37,79*,FLuc counter=38*
COc1ccc(/C=N/n2c(C)nc3ccccc3c2=O)cc1,0,4,-18,-1,-5,-19,/,
Cc1ccc(NC(=O)c2cnccn2)c(Br)c1,-1,-11,-27,2,-2,-49,/,
COCCC(=O)N1CCC(Oc2ccc(C(=O)N3CCCCC3CCO)cc2)CC1 (centres undefined),0,25,2,0,/,12,/,
Cc1cc(C)n(CCCN2CCC(C(=O)Nc3cccc(-c4cccc(F)c4)c3)CC2)n1,1,58*,22,3,-7,-12,56*,FLuc counter=74*
Cc1cc(C)c(NC(=O)CN(C)C(C)C(=O)N2CCc3ccccc32)c(C)c1 (centres undefined),0,-21,-6,-1,2,8,/,
C/C(=N\NC(=O)Cc1ccc(Cl)cc1)c1ccccc1O,0,57*,-7,1,68,16,44*,FLuc counter=43*
COc1cccc(C#Cc2c(C=O)n(C)c3ccccc23)c1,1,66*,-9,20,-2,-23,40,FLuc counter=70*
SMILES,Bfl-1 A1 inh,Mdm2-MdmX inh,Jurkat NFkB inh,NTR1 ag,Beta apoptosis,697 NFkB inh,Mdm2-MdmX conf,others
CC(C)(C)OC(=O)N1CCC(NC(=O)c2ncn(Cc3ccccc3)c2C(=O)NC2CCN(C(=O)OC(C)(C)C)CC2)CC1,0,28,2,5,7,-14,/,
O=C(COc1cccc(C(F)(F)F)c1)NNC(=O)Cn1c(=O)cnc2ccccc21,0,20,-5,0,-4,13,/,
Cc1cc(C(=O)OCC(=O)N2CCC(C)CC2)c2ccccc2n1,1,22,3,0,0,-7,/,
O=C1c2ccccc2C(=O)c2c(Nc3ccc(CCO)cc3)ccc(O)c21,-1,72*,-1,11,22,-1,35,FLuc counter=33
CCCCn1c(N)c(N(CC(C)C)C(=O)c2cc(-c3ccc(F)cc3)nc3ccccc23)c(=O)[nH]c1=O,0,23,8,0,3,4,/,
CC(C)C(=O)Nc1ccc(NC(=O)c2cccc3c(Br)cccc23)cc1,1,29,3,-1,-2,3,/,
COc1ccc(CCC(=O)OCC(=O)Nc2sccc2C(N)=O)cc1OC,-1,13,-16,6,-1,-5,/,
O=C(CNC(=O)c1cccs1)Nc1ccc(N2CCOCC2)cc1,0,-11,-3,2,-14,3,/,
CCOC(=O)CCc1nc2ccccc2[nH]1,1,-6,4,0,-7,14,/,
CCCC1(c2ccccc2)NC(=O)N(CC(=O)Nc2ccccc2C(F)(F)F)C1=O (centres undefined),-1,9,-8,2,3,1,/,
O=C(O)c1cccc(NS(=O)(=O)c2cc(S(=O)(=O)c3ccc(Cl)cc3)ccc2Cl)c1,-1,22,2,0,-1,-9,/,
COc1cc(C#Cc2c(-c3cncn3C)n(C)c3ccc(-c4cc(OC)c(OC)c(OC)c4)cc23)cc(OC)c1,-1,96*,5,3,22,10,51*,FLuc counter=62*
CCn1c(=O)cc(SCC(=O)N(C)Cc2ccccc2)c2ccccc21,1,51*,-6,1,0,16,30,
Cc1ccc2oc3c(SCc4nc5ccccc5[nH]4)nc(C)nc3c2c1,-1,13,4,4,0,10,/,
